Data: PubChem BioAssay (NCI)
Compounds without any hit were thinned out: in the full panel of roughly 79,000, 15% have a hit. No stated cut-off is given here; in the data, active means growth inhibition above about 70%; inactive means the rest.

Experiments:
[1] = NCI Yeast Anticancer Drug Screen. Data for the rad50 strain (AID 155);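 further: 0% = growth of vehicle-only cultures of the same strain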; conditions: S. cerevisiae rad50 strain growth inhibition; at 50.0 µM; active compounds read high
Summary of the method: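 DNA repair mutant yeast, compound exposure, growth read-out; inhibition is taken relative to vehicle.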

[2] = NCI Yeast Anticancer Drug Screen. Data for the mec2-1 strain (AID 157); conditions: S. cerevisiae mec2-1 strain, at 50.0 µM, active compounds read high
Summary of the method: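 Compounds were applied to mec2-1 yeast cells. Their growth was then compared with that of vehicle-treated cultures to give growth inhibition.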

[3] = NCI Yeast Anticancer Drug Screen. Data for the sgs1 mgt1 strain (AID 161);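 further: 0% = growth of cultures given vehicle only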; conditions: S. cerevisiae sgs1 mgt1 strain, at 50.0 µM, active compounds read high
Summary of the method: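 Yeast cells carrying a defined DNA-repair defect were exposed to test compounds. Growth inhibition was measured relative to vehicle-treated controls.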

[4] = NCI Yeast Anticancer Drug Screen. Data for the cln2 rad14 strain (AID 165);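 further: 0% = growth equal to vehicle treated cultures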; conditions: S. cerevisiae cln2 rad14 strain, at 50.0 µM, active compounds read high
Summary of the method: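 Strain: cln2 rad14 yeast, altered in cell cycle control and DNA damage repair. Read-out: growth inhibition vs vehicle.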

[5] = NCI Yeast Anticancer Drug Screen. Data for the bub3 strain (AID 167); conditions: S. cerevisiae bub3 mutant strain, at 50.0 µM, active compounds read high
Summary of the method: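 In this screen, a yeast mutant lacking normal mitotic checkpoint function is challenged with compound. Relative growth versus vehicle gives the inhibition value.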

[6] = NCI Yeast Anticancer Drug Screen. Data for the mlh1 rad18 strain (AID 175); conditions: S. cerevisiae mlh1 rad18 strain growth inhibition; at 50.0 µM; active compounds read high
Summary of the method: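 A repair-deficient yeast strain is exposed to test compound, and growth is scored relative to vehicle-treated controls.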

Measured: growth inhibition

CCOC(=O)C(C(O)c1ccc([N+](=O)[O-])cc1)P(=O)(OCC)OCC (stereo unspecified)
inactive: [1] 24.3% | [2] -16.4% | [3] -4.7% | [4] 5.25% | [5] -10.9% | [6] -20.2%

CCCCCC(/C=N/Nc1ccccn1)=C\c1ccccc1
inactive: [1] -0.25% | [2] -2.1% | [3] 3.9% | [4] -18.2% | [5] -17.4% | [6] -17.4%

CCOC(=O)C1C(=S)NC(=O)C1C#N (stereo unspecified)
inactive: [1] 0.3% | [2] -0.05% | [3] 1.35% | [4] 0.75% | [5] 11.3% | [6] -4.7%

C/C=C/[C@@H]1[C@H]2C(=O)[C@]3(Cl)[C@@H](/C=C/C)[C@@H]3C(=O)[C@@]12Cl
inactive: [1] 5.05% | [2] 6.1% | [3] 6.45% | [4] 12.8% | [5] 10% | [6] 29.6%

CN(C)c1ccc(/C=C/C=C(/C#N)c2ccccc2)cc1
inactive: [1] 14.8% | [2] 8.5% | [3] 2.9% | [4] 32.2% | [5] 24.3% | [6] 2.65%

Nc1ccn[nH]1
inactive: [1] 5.1% | [2] -0.05% | [3] 0.8% | [4] -2.25% | [5] 18.1% | [6] 1.35%

CCOc1ccccc1/C=C1\CCc2ccccc2C1=O
inactive: [1] 21.6% | [2] 34.8% | [3] 42.7% | [4] 0.4% | [5] 49.9% | [6] 23%

Nc1nc(N)c(N=Nc2ccccc2[N+](=O)[O-])c(=O)[nH]1
inactive: [1] 5.85% | [2] -15.8% | [3] 2.4% | [4] -4.95% | [5] 11.1% | [6] -1.05%

CC1(c2cccs2)C(=O)NC(=O)N1C(=O)CCl (stereo unspecified)
inactive: [1] 6.8% | [2] 4.55% | [3] -6.65% | [4] -2.75% | [5] 9.3% | [6] 5.55%

CCOC(=O)CN(C)C#N
inactive: [1] -16.9% | [2] -33.3% | [3] -44% | [4] -5.3% | [5] -31.6% | [6] -2.15%

[Cl][Pt+2][Cl].[NH-]C1CCC1.[NH2-]
inactive: [1] 3.25% | [2] -3.5% | [3] -3.85% | [4] 18.4% | [5] -16.1% | [6] -66.6%

CC(=O)c1ccc(N=NN2CCCC2)cc1
inactive: [1] 30.2% | [2] 8.35% | [3] 17.1% | [4] 31.4% | [5] 34.2% | [6] 2.7%

C=C1CCC2C(C)(CO)C(O)CCC2(C)C1CCC1=CCOC1=O (stereo unspecified)
inactive: [1] -22.4% | [2] -17.6% | [3] -3.2% | [4] 3.35% | [5] -4.4% | [6] -8.05%

O=c1c(=[n+]2ccc(=C([O-])c3ccccc3)cc2)/c(=N/S(=O)(=O)c2ccccc2)c(=O)c2ccccc12
inactive: [1] 19.2% | [2] 33.1% | [3] 39.8% | [4] 7% | [5] 12.8% | [6] 26.4%

CCN(CC)CCOC(=O)C(S)(c1ccccc1)C1CCCCC1 (stereo unspecified)
inactive: [1] 13.8% | [2] -7.3% | [3] 1% | [4] -12.8% | [5] -12.7% | [6] 16.9%

CC(=O)Nc1c(C)ncn(-c2ccccc2)c1=O
inactive: [1] -36.9% | [2] -19.9% | [3] -2.95% | [4] -28.4% | [5] -2.75% | [6] -11.2%

CC(C)(C)C(=O)Nc1ccccc1
inactive: [1] 37.7% | [2] 17% | [3] 0.2% | [4] 1.55% | [5] -12.4% | [6] 23%

Cc1nc(Nc2ccc(Cl)c(Cl)c2)sc1C(=O)/C=C/c1ccc2c(c1)OCO2
inactive: [1] 39.5% | [2] 23.1% | [3] 13.6% | [4] -2.2% | [5] -7.75% | [6] 38.3%

CC(=O)n1cc(CC(C)O)c(=O)[nH]c1=O (stereo unspecified)
inactive: [1] -2.45% | [2] -21% | [3] -16.2% | [4] 4.85% | [5] -13.2% | [6] -28.1%

CCCCOc1ccc(CCOC(C)=O)cc1
inactive: [1] 6.5% | [2] -14.4% | [3] 1.7% | [4] -25.3% | [5] -15% | [6] -20.8%

CC1=C(C(=O)CC(=O)C(=O)Nc2ccc(Cl)cc2Cl)Sc2ccccc2N1
inactive: [1] -5.65% | [2] -11.2% | [3] -20.1% | [4] -6.1% | [5] 2.55% | [6] 3.45%

NCCCCC(N)C(=O)O.[Cu+2] (stereo unspecified)
inactive: [1] -13.6% | [2] 3.95% | [3] -4.9% | [4] -6% | [5] -11.8% | [6] -22.8%

O=C(O)CN1CCCCC1
inactive: [1] -5.65% | [2] 5.5% | [3] -3.8% | [4] -27.1% | [5] -4.1% | [6] -6.65%

COC(=O)c1c2cccccc-2c(C(=O)OC)c1N
inactive: [1] 15% | [2] 17.9% | [3] 28.8% | [4] -24.8% | [5] 36% | [6] 42.6%

CCOC(=O)Nc1ccc(C2SCCN2C(=O)NC)cc1 (stereo unspecified)
inactive: [1] 8.35% | [2] -22.1% | [3] 18.4% | [4] 17.4% | [5] 5.85% | [6] 32.2%

Cc1ccc(CN2CCOCC2)c(O)c1
inactive: [1] 18.9% | [2] 9.15% | [3] -0.65% | [4] -0.1% | [5] -7.45% | [6] -11.4%

Cn1cc(C(=O)c2ccccc2)c2ccccc2c1=O
inactive: [1] 41.5% | [2] -4.4% | [3] 23.8% | [4] 8.25% | [5] 31.9% | [6] 16.4%

NC(CCSc1ccccc1)C(=O)O (stereo unspecified)
inactive: [1] -0.7% | [2] 8.35% | [3] -9.85% | [4] -34.5% | [5] -29.3% | [6] -5.45%

O=C1OC(c2cccc(Cl)c2)=N/C1=C\c1ccc(O)cc1
inactive: [1] 15.8% | [2] 9.85% | [3] 15.6% | [4] 8.35% | [5] 1.45% | [6] -3.2%

Cc1ccccc1N=Nc1c(-c2ccccc2)nn(C(=O)CC(=O)Nc2cccc(Cl)c2)c1-c1ccccc1
inactive: [1] 60.9% | [2] 21.6% | [3] 55.5% | [4] 34.3% | [5] 68% | [6] 41.5%

CC(=O)O[C@@H]1[C@H]2O[C@H]2[C@H]2O[C@@]2(COC(=O)c2ccccc2)[C@H]1OC(C)=O
inactive: [1] 12.8% | [2] -25.2% | [3] 24.4% | [4] -6% | [5] 0.75% | [6] -38.5%

O=C(O)c1ccc(C(=O)C2CC(C(=O)O)CCC2S(=O)(=O)O)cc1 (stereo unspecified)
inactive: [1] -10.1% | [2] 11.8% | [3] -19.8% | [4] -30.6% | [5] -0.4% | [6] 17.1%

Cc1nc2c(=O)n3c4c(cccc4c2o1)CCC3
inactive: [1] 14.4% | [2] 10.4% | [3] 21.6% | [4] 14.5% | [5] 14.5% | [6] -48.4%

NS(=O)(=O)c1ccc(NC(=O)c2cccn3c(=O)c4ccccc4nc23)cc1
inactive: [1] 6.6% | [2] 9.45% | [3] -7.6% | [4] 27.2% | [5] -0.25% | [6] 14.9%

OCC1C=Cc2ccccc21 (stereo unspecified)
inactive: [1] -3.8% | [2] 0.65% | [3] -0.6% | [4] 2.15% | [5] 14.5% | [6] -2.4%

O=C1ON=C2C3CC4CC12CC1(C3)C(=O)ON=C41
inactive: [1] -3.05% | [2] -6.45% | [3] -3.8% | [4] -1.9% | [5] -12.1% | [6] -19.8%

CC1C(O)CC23COC(=O)C2=CCCC3C1(C)CCC1=CC(=O)OC1 (stereo unspecified)
inactive: [1] -8.6% | [2] -38.9% | [3] -26.2% | [4] -7% | [5] -42% | [6] -20.9%

O=C1CC2[C@@H](N3CCCC3)CCC(N1Cc1ccccc1)C2(O)O (stereo partly specified)
inactive: [1] -6.75% | [2] -38% | [3] 1.2% | [4] -4.05% | [5] -19.8% | [6] 3.25%

NC(CCOCCP(=O)(O)CCC1C=CC=CC1)C(=O)O (stereo unspecified)
inactive: [1] -9.6% | [2] -31.7% | [3] -29.1% | [4] 5.6% | [5] -21.3% | [6] -19.9%

COc1ccc2nc3ccccc3c(NCCCN(C)C)c2c1
inactive: [1] 33.7% | [2] 41.1% | [3] 36.5% | [4] 60.1% | [5] 6.65% | [6] 12.3%

CNCc1cccc(OC)c1OC
inactive: [1] -1.05% | [2] -5.4% | [3] -2.35% | [4] -0.6% | [5] 16.2% | [6] -2.7%
